Source: PubChem BioAssay (NCI)
The panel holds about 83,000 compounds, 20% with a hit somewhere; the sample as a whole holds those more often.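 96-well plates, one dose, 48 hours. Percent growth reported; active if below 10.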 Values without a mark were called inactive. Active and inactive are the calls of the source.

Legend:
Test in all cases: NCI-60 one-dose screen, 48 h (100 = growth as untreated, 0 = no growth, -100 = all killed)
Settings in all cases: 10 µM unless noted
[1] = system: HCT-15 colon
[2] = system: HT29 colon
[3] = system: SNB-75 CNS
[4] = system: SNB-19 CNS
[5] = system: U251 CNS
[6] = system: PC-3 prostate
[7] = system: SK-MEL-5 melanoma
[8] = system: UACC-62 melanoma
[9] = system: LOX IMVI melanoma
[10] = system: SK-MEL-28 melanoma

Row | SMILES | growth [1] | growth [2] | growth [3] | growth [4] | growth [5] | growth [6] | growth [7] | growth [8] | growth [9] | growth [10]
1 | CC(c1ccc(-n2cccn2)cc1)c1cnc(N2CCc3ccc(C(N)=O)cc3C2)s1 (stereo not given) | 69.3% | 81.3% | 76.1% | 85.4% | 78.3% | 59.1% | 18.8% | 57.3% | 66.4% | 81.8%
2 | CC(C)OC(=O)OCOP(=O)(OCOC(=O)OC(C)C)C1CCCN(O)C1=O (stereo not given) | 33.4% | 5.87% (active) | 57.6% | 21.5% | 15.2% | 60.5% | 30.9% | 23.6% | 39% | 15.2%
3 | Cl.[Pt].[c-]1ccccc1-c1ccccn1.c1ccc(P(c2ccccc2)C([PH+](c2ccccc2)c2ccccc2)[PH+](c2ccccc2)c2ccccc2)cc1 | 7.95% (active) | 10.4% | 7.24% (active) | 27.6% | 10.7% | 9.46% (active) | -87.3% (active) | 16.8% | 12.1% | 34%
4 | Fc1ccc(Nc2nc3nonc3nc2Nc2ccc(F)cc2)cc1 | 6.25% (active) | 2.83% (active) | -12.9% (active) | 23% | -6.58% (active) | 1.43% (active) | -46.4% (active) | 3.98% (active) | 2.74% (active) | 4.39% (active)
5 | CCCN1CCN(c2ccc3nc(-c4ccc5nc(-c6ccc(OCC)c(OCC)c6)[nH]c5c4)[nH]c3c2)CC1 | 5.97% (active) | -31.3% (active) | -77.9% (active) | -39.7% (active) | -71.9% (active) | -40.6% (active) | -93.9% (active) | -85% (active) | -84.3% (active) | -86.6% (active)
6 | CC[C@@H](C[C@H](CCO)c1ccccc1)c1cc2ccccc2o1 | 95.3% | 82.7% | 79.9% | 97.4% | 90.9% | 78.8% | 106% | 88.4% | 101% | 102%
7 | CS(=O)(=O)c1ccc(-c2[nH]c3ccc(F)cc3c2/C=N/NC(N)=S)cc1 | 20.4% | 3.14% (active) | 22.4% | 15.6% | 15.5% | 19.1% | 17.3% | 14.7% | 30.1% | 39.5%
8 | C[C@@H](C[C@H](CCOCc1cccnc1)c1ccccc1)c1cc2ccccc2o1 | 91.1% | 78.1% | 85.6% | 94.2% | 93.6% | 75.6% | 98.4% | 81.2% | 95.8% | 102%
9 | O=C(Nc1ccccn1)[C@H](O)[C@@H](O)C(=O)N1CCOCC1 | 107% | 104% | 121% | 102% | 96.1% | 94% | 99.3% | 108% | 104% | 114%
10 | Clc1ccc(-c2cn(-c3ccccc3)c(-c3ccccc3)n2)cc1 | 79.4% | 85.3% | 87.7% | 79.1% | 78.2% | 59.4% | 85.9% | 92.2% | 95.8% | 93.8%
11 | C=C1C(=O)O[C@H]2[C@H]1CC/C(COC(=O)/C=C/C(=O)NCc1ccc(Cn3c(=O)sn(-c4ccccc4)c3=O)cc1)=C\CC[C@@]1(C)O[C@@H]21 | 32.9% | -46.6% (active) | 70.7% | 61.8% | 20.7% | 57.1% | -27.8% (active) | -80.8% (active) | -85.2% (active) | -40.1% (active)
12 | COc1ccc2cc(-c3ccc(C(=O)NN)c(C)n3)ccc2c1 | 99% | 95% | 109% | 96.6% | 98.9% | 93.3% | 102% | 82.1% | 88.2% | 93.7%
13 | N#Cc1c(-c2ccc(C(F)(F)F)cc2)cc(N2CC(O)C2)n2c1nc1ccccc12 | 85.7% | 74% | -18.5% (active) | 24.8% | 40.2% | 39.6% | 67.5% | 33.9% | 53.2% | 59.7%
14 | CNC(=O)c1cc(Oc2ccc3nc(NC(=O)Nc4cc(C(F)(F)F)cc(C(F)(F)F)c4)sc3c2)ccn1 | -4.69% (active) | -71.3% (active) | -71.3% (active) | 2.44% (active) | -81.8% (active) | -38.9% (active) | -47.6% (active) | -63.3% (active) | -87.5% (active) | -71% (active)
15 | COc1cc(NC(=O)c2cccc(-c3cc(=O)c4c(OC)c(OC)c(OC)cc4o3)c2)cc(OC)c1OC | 40.7% | 31.1% | 74.7% | 56.3% | 44.9% | 52.4% | 8.34% (active) | 50.5% | 24.4% | 63.5%
16 | CO/C(=C1/NC(=O)C(Cc2ccc(O)c(Br)c2)N(C)C(=O)C(C)NC(=O)CCC/C=C(\C)CCC(C)OC1=O)c1ccccc1 (stereo not given) | 3.37% (active) | 5.97% (active) | -94.2% (active) | -4.37% (active) | -36.8% (active) | -9.06% (active) | -67.6% (active) | 9.3% (active) | -34.2% (active) | -25.8% (active)
17 | O=C1c2ccccc2C2(c3ccc(O)cc3)c3ccccc3Oc3cccc1c32 (stereo not given) | 25.9% | 7.07% (active) | 42.2% | 35.6% | 15.5% | 21.6% | 16.9% | 30.8% | 28.3% | 51.9%
18 | CCN(CC)S(=O)(=O)c1ccc(O)c(NC(=O)c2[nH]c(C)c(C(C)=O)c2CCc2ccc(Cl)cc2)c1 | 42.9% | 101% | 52.1% | 47.1% | 31.1% | 32.8% | -25% (active) | 20.2% | 39.5% | 70.9%
19 | C[C@@H]1C(=O)N(C[C@@H](Cc2ccccc2)NC(=O)OCc2ccccc2)[C@]1(Cc1ccccc1)C(=O)OCc1ccccc1 | 41.6% | 50.7% | 61.1% | 44.3% | 34.6% | 14.2% | -6.61% (active) | 43.3% | 51.8% | 63.9%
20 | N#C/C(=C\c1ccc(Br)cc1)n1nnc2cc(Cl)c(Cl)cc21 | 14% | 9.9% (active) | 25.5% | 47.7% | 23.4% | 33.5% | 43.3% | 46.7% | -9.55% (active) | 51.4%
21 | O=C1NCC(=O)N(Cc2ccco2)[C@H]1Cc1ccccc1 | 98.4% | 103% | 94.5% | 94.5% | 88.6% | 91% | 102% | 96.6% | 95.6% | 107%
22 | Nc1c(-c2nc3ccc(Br)cc3c(=O)[nH]2)nnn1-c1ccccc1 | 79% | 58.8% | 79.5% | 70.6% | 38.6% | 73.4% | 102% | 93.9% | 80.4% | 96.2%
23 | CCn1c(Sc2nnc(Nc3ccccc3)s2)nc2c1c(=O)n(C)c(=O)n2C | 97.6% | 137% | 101% | 95% | 103% | 100% | 99.2% | 90.2% | 95.9% | 93%
24 | CN(C)c1ccc(/C=N/NC(=O)COc2cc(=O)n(C)c3ccccc23)cc1 | 104% | 108% | 76.8% | 88.4% | 104% | 101% | 101% | 88.5% | 99.8% | 109%
